Experimental findings from the supplement of paper PMC6555819 are described below.

Common to all, as to assay: PBM binding z-score (relative to random genomic background probes); higher = stronger binding; sequences stand for … in GC…GCGATTGACAGCGTAGAATGAAGG
Assay [1] has as its system RARb homodimer (NR concentration 270 nM). The essentials: (§1)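 For binding z-scores, the reference was random background probes on custom Agilent 4×180K protein-binding microarrays. These arrays were incubated 1 h with ligand-free nuclear receptor dimers in PBS pH 7.4, 2% milk, 0.02% Triton X-100, 1 mM DTT, 0.2 mg/mL BSA and 0.4 mg/ml salmon testes DNA. Fluorescence was scanned after antibody detection of each partner (one per run) and regression-normalized.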

Assay [2] concerns RARg:RXRa (NR concentration 270 nM, RXRa partner concentration 90 nM). The essentials: as §1
Assay [3] concerns RARg homodimer (NR concentration 270 nM). The essentials: as §1
The test system of assay [4] is RXRa DBDmut IVT, anti-RXR (DBD mutation: RXRa K156A/R161A, NR concentration 90 nM). The gist of the method: as §1
The test system of assay [5] is RXRa homodimer (NR concentration 180 nM). The essentials: as §1
The subject of assay [6] is THRa:RXRa (NR concentration 90 nM, RXRa partner concentration 90 nM). The gist of the method: as §1
For assay [7], the system named is THRa homodimer (NR concentration 90 nM). The gist of the method:
as §1

Assay [8] concerns VDR homodimer (NR concentration 270 nM). The gist of the method: as §1

For the sequence TGTCAAAGTTCAACGGTAACGTAAGTATCCACAC, the PBM binding z-score in assay [1] was 3.79; in assay [2], 5.69; in assay [3], 6.35; in assay [4], 4.26; in assay [5], 5.2; in assay [6], 1.98. For the same sequence, the PBM binding z-score was -0.415 in assay [7] and 3.5 in assay [8].
With ACTAGTTGGTCAGCCGAGGTCACACACAATTCGG, the PBM binding z-score is 4.36 in assay [1]; 4.25 in assay [2]; 4.08 in assay [3]; 0.998 in assay [4]; 4.34 in assay [5]; 5 in assay [6]. For the same sequence, the PBM binding z-score was determined as 4.33 in assay [7] and 4.04 in assay [8].
Take CCTGCTAGGTCAATGGTCAGCTGAAGCAGCTCGC: the PBM binding z-score in assay [1] turned out to be 3.18; in assay [2], 3.7; in assay [3], 4.37; in assay [4] it was 1.85; in assay [5], 2.2; in assay [6], 2.36. Besides, the PBM binding z-score in assay [7] is 0.335; in assay [8] it was 0.0523.
As to CCTCGGAGGACGGAAGGTCAGAGCTGTCCGCTTT, the PBM binding z-score in assay [1] is 2.97; in assay [2] it was 2.49; in assay [3] it was 2.14; in assay [4], -0.0504; in assay [5] it was 1.69; in assay [6] it was 1.94. Moreover, the figures for the PBM binding z-score in assay [7] and in assay [8] were -0.304 and -0.0606, respectively.
For CCAACTAGGTCAAGGACAGTGAATCTCCGCACGC, the PBM binding z-score in assay [1] came to 3.18; in assay [2], 3.66; in assay [3], 4.42; in assay [4], 1.8; in assay [5], 2.41; in assay [6] it was 3.16. Also, the PBM binding z-score turned out to be 2.22 in assay [7] and 0.694 in assay [8].
For ATCTCTAGGTAATAGTTCAGTGAATCCCGAGGAT, the PBM binding z-score was 1.24 in assay [1]; 0.897 in assay [2]; 1.33 in assay [3]; 0.172 in assay [4]; 0.482 in assay [5]; 0.745 in assay [6]. Further, the results for the PBM binding z-score in assay [7] and in assay [8] were 0.701 and 0.41, respectively.
Regarding GCTAGCAGGCGATTTGGGTCACTCAATGACGGGC, the PBM binding z-score was 1.23 in assay [1]; 0.467 in assay [2]; 0.586 in assay [3]; -0.454 in assay [4]; 0.643 in assay [5]; 1.91 in assay [6]. Further, the PBM binding z-score in assay [7] is 0.374; in assay [8] it was -0.295.
